# Screens as filed in PubChem.
# Rows were chosen to be rich in hits. Some 9% of all compounds tested hit in one or more screens of this group.
# Lamin A splicing – LMNA splicing modulation; Potency, µM (doses to about 46.1 µM), for inactives: top-dose ratio change, negative = inhibition, usual class: inhibitors; HeLa LMNA splicing GFP/RFP minigene ratio, 48 h; AID 1487; 0.01% of 200,000 active; active = well fitted inhibition curve with a large enough effect in the signal ratio, with a control signal flat, not every such curve was filed as active; inconclusive = small, poorly fitted or top-dose-only effect, or effect the other way, or a change in a side signal; the % refers to the signal ratio
#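 S3 HeLa stable clones carrying a lamin A-EGFP splicing minigene plus DsRed2 were seeded at 600 cells/well in Opti-MEM with 2% FBS, pin-dosed and incubated 48 h at 37°C. Acumen cytometry (488 nm) gave the GFP/RFP total-intensity ratio.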
# HPGD inh – inhibitors of human 15-hydroxyprostaglandin dehydrogenase (HPGD); AID 894; 4.3% of 150,000 active; P15428; Potency, µM, for the others: at the top dose activity change, negative = inhibition, actives largely listed as inhibitors; purified HPGD, NADH fluorescence kinetic, PGE2 substrate
# Target sequence (P15428 whole entry, looked up): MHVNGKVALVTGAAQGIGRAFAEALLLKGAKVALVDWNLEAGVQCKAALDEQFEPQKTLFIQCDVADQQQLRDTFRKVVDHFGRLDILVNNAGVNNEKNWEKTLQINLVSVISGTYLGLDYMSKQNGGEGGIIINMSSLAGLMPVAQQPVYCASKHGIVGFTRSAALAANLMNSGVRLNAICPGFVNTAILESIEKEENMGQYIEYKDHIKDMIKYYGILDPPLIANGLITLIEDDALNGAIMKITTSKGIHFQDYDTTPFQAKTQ
#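 20 nM HPGD preincubated 15 min at room temperature with compound in 50 mM Tris-HCl pH 8, 0.01% Tween 20. Started with 1 mM NAD+ and 30 uM prostaglandin E2; NADH fluorescence (360/450 nm) read 5 times over 30-s intervals, last minus first.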
# KinaseGlo FLuc – Kinase-Glo luciferase inhibition (counter-screen) | Q27757 | Kinase-Glo luciferase, ATP luminescence, 8 min | Potency, µM (titrated, usually from 38.3 µM), inactives show at the highest dose activity change, negative = inhibition, actives largely listed as inhibitors | 0.28% of 200,000 active; active = well fitted curve in the direction sought with a large enough effect; inconclusive = small, poorly fitted or top-dose-only effect, or another doubt; inactive = no such curve, though single readings can be large; an effect the other way counts as inactive or inconclusive; note: nearly all actives have a fitted effect of over 60% in size
#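 Inhibition of Kinase-Glo luciferase light generation was assessed at 10 uM ATP in pH 7.2 imidazole buffer, with luminescence measured after eight minutes at ambient temperature.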
# ALDH1A1 block – blocks purified human ALDH1A1 activity; Potency, µM (titrated, usually from 75.3 µM), for the others: at the highest dose activity, negative = inhibition, usual class: inhibitors; 7.3% of 220,000 active; P00352; Purified ALDH1A1, NADH fluorescence, propionaldehyde substrate; AID 1030;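 note: plate controls were no enzyme wells and a reference inhibitor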
# IMPase Li cell – membrane-permeable IMPase blocker, potentiated with lithium; CHO-M1 cells, IP1 TR-FRET (IP-One), carbachol + lithium; Potency, µM (doses to about 59.4 µM), for the others: top-dose activity, negative = IMPase inhibition, actives largely listed as inhibitors; AID 1457; 0.35% of 210,000 active; active = well fitted curve in the direction sought with a large enough effect; inconclusive = small, poorly fitted or top-dose-only effect, or another doubt; inactive = no such curve, though single readings can be large; an effect the other way counts as inactive or inconclusive;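 note: IP1 builds up when IMPase is blocked and the TR-FRET signal falls; plate controls were basal vehicle for no effect and high inhibitor control for full effect; nearly all actives have a fitted effect of over 50% in size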
#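 IP1 accumulation measured by competitive TR-FRET in lysed CHO-M1 cells after 30 min compound exposure at 37C, with a small lithium addition to potentiate weak responses. Hill-equation AC50 from ratio and donor-channel data.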
# Active calls of the source: *; ? = inconclusive; nt = not tested or not shown; [ ] = dose if it differs, or a comment. Unless noted, calls come from the whole dose curve; as a rule, active = well fitted inhibition curve with a large enough effect (not every such curve was filed as active); inconclusive = small, poorly fitted or top-dose-only effect, or another doubt; inactive = no such curve, though single readings can be large or run the other way. Unless noted, % is set by controls: 0 for no effect and ±100 for the full control effect; potency is the fitted concentration of half-maximal effect.
SMILES,Lamin A splicing,HPGD inh,KinaseGlo FLuc,ALDH1A1 block,IMPase Li cell
O=C(Cc1cccc(C(F)(F)F)c1)NCc1cccc(Cl)c1,-5%,-27%,2%,-1%,15%
CCCCNC(=O)c1ccc2c(c1)ncn2C1CCCC1,4%,8.9µM*,-2%,-5%,26%[38.3 µM]
CCN(CC)CCN1C(=O)C(O)=C(C(C)=O)C1c1ccc(OC)c(OC)c1 (stereo not drawn),-2%,-18%,-5%,18µM*,6%[38.3 µM]
Cc1nc(-c2cccc(NS(=O)(=O)c3ccccc3)c2)cs1,-1%,14µM*,-7%,14µM*,52%[38.3 µM]
CCN(CC)c1ccc(C=Nc2cc(C)cc(C)c2)c(O)c1,-2%,-23%,-1%,14µM*,-4%
O=S(=O)(c1cccc2c(Cl)cccc12)N1CCCNCC1,?,-10%,-3%,-5%,-7%
CCOC(=O)c1cnc(SCc2cccc(C)c2)nc1N,?,?,-1%,25µM*,10%
O=C(CSc1nnc(-c2ccco2)o1)N1c2ccccc2CCc2ccccc21,?,-8%,3%,-8%,27%[38.3 µM]
CN(c1ccccc1C(=O)Nc1ccc(F)c(Cl)c1)S(C)(=O)=O,-9%[46 µM],nt,0%,-4%,6%
CN(C)S(=O)(=O)c1ccc(Cl)c(NC(=O)COC(=O)CNC(=O)c2ccco2)c1,-10%[46 µM],nt,0%,?,1%
CCOc1ccc(/C=N/Nc2ccccn2)cc1OC,nt,nt,-4%,5%,-1%
O=C(NCCCn1ccnc1)c1sc2cccc(F)c2c1Cl,-9%,-19%,16%,28µM*,30%[38.3 µM]
Cc1ccc(Nc2nc(/N=C/NO)n[nH]2)cc1C,-18%[46 µM],nt,-1%,3%,-3%
COC(=O)[C@@H]1CCCN1C(=O)CCc1nnc(CCC2CCCCC2)o1,?,nt,-4%,6%,4%
COc1cc(NC(=O)Cn2c(=O)nc(-c3ccccc3F)c3cc(Cl)ccc32)cc(OC)c1,-6%[46 µM],nt,nt,nt,nt
COc1cc(NC(=O)NCCn2nnc3cc(S(=O)(=O)N(C)C)ccc32)cc(OC)c1OC,9%[46 µM],nt,nt,nt,nt
CCOC(=O)c1ccc2c(c1)C1C=CCC1C(C(=O)O)N2 (stereo not drawn),1%,16µM*,-15%,18µM*,13%[38.3 µM]
CC(=O)n1cc([C@@H]2C=C(C(=O)Nc3ccccc3)O[C@H](OCCCCO)C2)c2ccccc21,nt,nt,nt,13µM*,7%
COc1ccc(CCNC(=O)CCCCCN2C(=O)c3ccccc3C2=O)cc1,10%,-13%,2%,?,8%[38.3 µM]
COc1ccc(Nc2nc(Nc3ccc(OC)cc3)nc(-n3[nH]c(=O)c(C)c3C)n2)cc1,-5%,-17%,0%,25µM*,15%[38.3 µM]
Cc1occc1-c1nnc(SCC(=O)N2CCCCC2)o1,nt,nt,0%,-2%,5%
O=C(O)c1cc(-c2ccc(/C=N/N3C(=O)C4C5C=CC(C6CC56)C4C3=O)o2)ccc1Cl (stereo not drawn),nt,nt,-5%,13µM*,6%
O=C1C[C@@H](O)[C@@H](O)[C@@H]2[C@H]3C(=O)N(c4ccc(F)cc4F)C(=O)[C@@H]3CC[C@H]12,nt,nt,nt,-3%[13.5 µM],nt
CCC(CC)c1nnc(NC(=O)c2cccnc2SC)s1,?,nt,2%,-1%,6%
Clc1ccc(/C(Cc2nc3ccccc3[nH]2)=N\Nc2ccccc2)cc1,nt,nt,nt,4.5µM*,13%
SMILES,Lamin A splicing,HPGD inh,KinaseGlo FLuc,ALDH1A1 block,IMPase Li cell
S=c1[nH]ncn1/N=C/c1cccc(Oc2ccccc2)c1,-3%,10µM*,2%,18µM*,42%[38.3 µM]
O=C(c1ccccc1)c1ccc2nc[nH]c2c1,1%,22µM*,2%,?,5%[38.3 µM]
Cc1nc(C)c(C(=O)Nc2ncc([N+](=O)[O-])s2)o1,?,nt,?,22µM*,9%
Cc1ccc(C(C2C(=O)CC(C)(C)CC2=O)C2C(=O)CC(C)(C)CC2=O)s1,?,2.8µM*,-1%,7.1µM*,-7%[38.3 µM]
Cc1ccccc1-c1nc(NCCN2CCOCC2)c2ccccc2n1,9%,-15%,-4%,6%,-2%
CN(C)c1ccc(C(CC(=O)c2ccccc2)C2CCCCC2=O)cc1 (stereo not drawn),-5%,2%,5%,?,4%
O=C(/C=C/c1ccco1)N1CCN(S(=O)(=O)c2ccc(F)c(F)c2F)CC1,nt,nt,-1%,?,-5%
